Each structure is given as a SMILES string. Among all 94,000 compounds or so, about 680 (0.72%) were called active. Cut-off read from the data, not from the text of the source: active = z-score above about 3.2; inactive = the rest. The entries come from a sample that favours actives as a whole.

For the experiment, the target named is M-phase inducer phosphatase 2 (Homo sapiens) + Cyclin-dependent kinase 2 (Homo sapiens) + Cyclin-A2 (Homo sapiens) (UniProt P30305+P24941+P20248). The experiment can be described thus: primary biochemical HTRF screen for inhibition of M-phase inducer phosphatase 2 binding to cyclin-dependent kinase 2/cyclin A (AID 1259370). The note with it: HTRF CDC25B-CDK2/CyclinA binding, anti-His/anti-Flag; stronger effect = higher value. On the technique in general: TR-FRET usually uses a lanthanide donor and a delayed reading to cut background.
Consider `Cc1nc2sc(C(c3cccc(Cl)c3)N3CCN(c4ccccc4)CC3)c(O)n2n1` (configuration not stated), for which the z-score is -0.28 (inactive).

`Cc1ccc(-c2nnc(C3CCN(S(=O)(=O)c4c(C)cc(C)cc4C)CC3)o2)cc1`: the z-score was 0.05 (inactive).

Consider `O=C1c2cccc3cccc(c23)C(=O)N1c1cccc(O)c1`, for which the z-score is -0.15 (inactive).

As for `O=C(CSCc1cnn(-c2ccccc2)c1-n1cccc1)Nc1ccc2c(c1)OCCO2`, the z-score was -1.15 (inactive).

`CC1=C(C(N)=O)C(c2cccc(O)c2)n2nc(SCc3ccccc3F)nc2N1` (configuration not stated): the z-score is -0.38 (inactive).

As to `C=CCN1C(=O)/C(=C/c2ccc(OC(=O)C34CC5CC(CC(C5)C3)C4)c(OC)c2)SC1=S`, the z-score was -2.28 (inactive).

For `C#CCSc1nc2c(c(=O)[nH]1)C(c1ccc(O)c(O)c1)CC(=O)N2` (configuration not stated), the z-score was 19 (active).

On to `COc1ccc(-c2ccc(Cc3nc(-c4ccc(OC)cc4)no3)cc2)cc1`, for which the z-score is -3.73 (inactive).

Turning to `COc1ccc(-c2n[nH]c3c2C(c2cccc(Br)c2)NC3=O)cc1` (configuration not stated), the z-score was 0.39 (inactive).

Turning to `C#CCSc1nc2c(c(=O)[nH]1)C(c1ccc(OCCCC)cc1)CC(=O)N2` (configuration not stated), the z-score is -1.04 (inactive).

On to `COc1ccc(N2CSC3=C(C#N)C(c4cccc(Br)c4)CC(=O)N3C2)cc1` (configuration not stated), for which the z-score is 4.67 (active).

Regarding `CN(Cc1ccccc1)c1oc(-c2ccc(COc3ccccc3)o2)nc1C#N`, the z-score is 1.1 (inactive).

Turning to `CCCCCCn1c(C2CCCO2)nc2ccccc21` (configuration not stated), the z-score was -2.17 (inactive).

With `Cc1cc(OCC(=O)Oc2ccc(-n3cnnn3)cc2)cc(C)c1Cl`, the z-score is 0 (inactive).

For `O=C(C1CCN(S(=O)(=O)c2cccs2)CC1)N1CCN(c2ccccc2Cl)CC1`, the z-score is -0.01 (inactive).

For `Cc1ccc(CNc2n[nH]c(-c3ccco3)n2)cc1`, the z-score is -1.84 (inactive).

Consider `Cc1nc2c3ccccc3n3c(CCCC(=O)N4CCC(C(N)=O)CC4)nnc3n2n1`, for which the z-score was 0.97 (inactive).

For `COc1ccccc1N1C(=O)C2C(c3ccccc3C)OC3(C(=O)c4ccccc4C3=O)C2C1=O` (configuration not stated), the z-score is 0.1 (inactive).

For the compound `Cc1nc2sccn2c(=O)c1S(=O)(=O)N1CCOCC1`, the z-score was -0.79 (inactive).

For the compound `COCCOC(=O)C1=C(C)NC2=C(C(=O)C(C(=O)OC)C(C)C2)C1c1cccc(Br)c1` (configuration not stated), the z-score was -0.35 (inactive).

As to `Cn1c(=O)n(C)c2cc(CNC3CCCCC3)ccc21`, the z-score was -1.66 (inactive).

As to `NC(=O)C1CCN(C(=O)C(=O)c2c[nH]c3ccccc23)CC1`, the z-score is -2.56 (inactive).

`O=C(COc1ccc(Cl)cc1)Oc1ccc2ccccc2c1`: the z-score is -1.03 (inactive).

Consider `Cc1ccc(S(=O)(=O)c2nc(S(=O)(=O)c3ccccc3)sc2NCc2ccccn2)cc1`, for which the z-score was 0.49 (inactive).

As for `S=C(Nc1cccnc1)N1CCCN(Cc2ccc(Cl)cc2Cl)CC1`, the z-score is 12 (active).

In the case of `COc1ccc(C(=O)Oc2ccc3c(C)cc(=O)oc3c2C(C)=O)cc1OC`, the z-score is 4.76 (inactive).

On to `CN1C(=O)c2ccccc2C(C(=O)Nc2ccc3c(c2)OCO3)C1c1cn(C)c2ccccc12` (configuration not stated), for which the z-score is -2.4 (inactive).

`CCCCN(CC)C(=O)c1nn(C)c2c1COc1ccccc1-2`: the z-score was -1.21 (inactive).

For `CC(c1ccccc1)N1CSC2=C(C#N)C(c3ccc(Cl)cc3)CC(=O)N2C1` (configuration not stated), the z-score was 1.37 (inactive).

With `CCOC(=O)Cc1nnc2c(Nc3cccc(Br)c3)nc3nonc3n12`, the z-score was -0.4 (inactive).

For `CCOc1ccc(OCCSc2nc3ccccc3n2CC(=O)O)cc1`, the z-score is -2.11 (inactive).

As to `CCOC(=O)N1CCC(c2cc(=O)n(-c3ccccc3)[nH]2)CC1`, the z-score is 7.05 (active).

As to `COc1ccc(S(=O)(=O)N(C(=O)c2ccncc2)c2ccc3oc(=O)sc3c2)cc1OC`, the z-score was -3.46 (inactive).

As to `O=C(CSc1ncnc2nc[nH]c12)c1ccc(O)c(O)c1`, the z-score is 2.58 (inactive).

Turning to `CCOC(=O)c1c(N)sc2c1CCN(C(C)=O)C2`, the z-score is -2.08 (inactive).

Take `Cc1nc(N2CCCCC2)cc(N2CCN(S(=O)(=O)c3ccc(F)cc3)CC2)n1`: the z-score is -1.52 (inactive).

As to `C=CCOc1cccc(C2c3c(oc4ccc(Cl)cc4c3=O)C(=O)N2CCCN2CCOCC2)c1` (configuration not stated), the z-score is -1.86 (inactive).

On to `Cn1c(=O)n(CCc2ccccc2)c(=O)c2c3c(sc21)COC(C)(C)C3`, for which the z-score was -1.21 (inactive).

For the compound `COc1ccc(C2CC(=O)c3cc(-c4nc(-c5ccc(F)cc5)cs4)c(=O)[nH]c3C2)cc1` (configuration not stated), the z-score was -1.13 (inactive).

Regarding `CC(C)S(=O)(=O)c1cscc1N/C=C(/C#N)C(=O)C1CC1`, the z-score was 0.29 (inactive).

As for `O=C(NCCN1CCOCC1)c1nnc(CS(=O)(=O)c2ccccc2)o1`, the z-score is -1.86 (inactive).

Turning to `CNC(=O)c1c(NC(=O)c2cc(=O)c3ccccc3o2)sc2c1CCCC2`, the z-score was -0.57 (inactive).

Consider `Cc1ccc(NC(=O)CSc2nc(N)c3c4c(sc3n2)COC(C(C)C)C4)cc1` (configuration not stated), for which the z-score was -24.7 (inactive).

As for `O=C(/C=C/c1cccc([N+](=O)[O-])c1)Nc1ccc(O)c(-c2nc3ccccc3o2)c1`, the z-score is -3.5 (inactive).

In the case of `COc1ccc(-c2csc(-c3cc4c([nH]c3=O)CC(c3ccco3)CC4=O)n2)cc1F` (configuration not stated), the z-score was 12.9 (active).

Consider `O=C(O)c1cccc(N2C(=O)c3ccc4c5c(ccc(c35)C2=O)CC4)c1`, for which the z-score is 8.86 (active).

In the case of `Cc1ccc2oc(-c3ccc(C)c(N)c3)nc2c1`, the z-score was -1.15 (inactive).

As for `COc1ccccc1-c1nc(SCC(=O)c2ccc(Br)cc2)n[nH]1`, the z-score was -0.98 (inactive).

Consider `CCc1cccc(-n2nnc(S(=O)(=O)c3ccc(C)cc3)c2C)c1`, for which the z-score was -0.89 (inactive).

`O=C(O)C1C2CCC(O2)C1C(=O)N1CCN(c2ccccc2)CC1` (configuration not stated): the z-score was -0.45 (inactive).

As for `Cc1cc(C(=O)O)c2cc(Br)ccc2n1`, the z-score is -1.02 (inactive).

On to `COC(=O)c1sc(=S)n(-c2ccc(Cl)cc2)c1C`, for which the z-score is -0.46 (inactive).

On to `CCn1c(COC)nc2ccccc21`, for which the z-score is -0.64 (inactive).

Consider `CCC12CN3CC(CC)(CN(C1)C3c1cccc(N)c1)C2=O` (configuration not stated), for which the z-score is -0.44 (inactive).

Turning to `CCOc1ccc(C2CC(=O)Nc3nc(SC)[nH]c(=O)c32)cc1OC` (configuration not stated), the z-score is -2.13 (inactive).

With `Cc1ccc2oc(-c3cccc(N4C(=O)c5cccnc5C4=O)c3)nc2c1`, the z-score is 16 (active).

`CCOC(=O)c1cn(-c2cccc(F)c2)nn1`: the z-score was -1.61 (inactive).

Turning to `COc1ccc(C2CC(=O)N3CN(c4ccccc4OC)CSC3=C2C#N)c(OC)c1` (configuration not stated), the z-score is 8.02 (active).

Turning to `COCCOC(=O)C1=C(C)Nc2nc3ccccc3n2C1c1cccc(F)c1` (configuration not stated), the z-score was -1.51 (inactive).

With `CCOC(=O)N1CCC(C(N)=O)CC1`, the z-score is -0.86 (inactive).

For the compound `COc1ccc(N2C(=O)CSC2c2cc(Br)ccc2OC)cc1` (configuration not stated), the z-score is -0.41 (inactive).

For the compound `COc1ccc(OCC(O)CN2CCC(C)CC2)cc1` (configuration not stated), the z-score is 1.91 (inactive).

Values taken from PubChem BioAssay AID1259370 (Center for Chemical Genomics, University of Michigan, 2018).
